The list is not random: actives were taken first. Their share in the collection is about 1.2%.
RAD54 inh: inhibitors of human RAD54 branch migration, primary screen, biochemical, fluorescence, single point. DNA repair and recombination protein RAD54-like (Homo sapiens), Q92698. RAD54 Holliday junction branch migration, FAM/BHQ fluorescence. inhibition, % at 10.4 µM. actives 0.14% (n = 360,000);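 active means mean normalized replicate activity at least 40 and at least half of replicates scoring 40 or more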;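 further: inhibitors cause a drop in the FAM fluorescence signal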
NSD2 inh: NSD2 histone methyltransferase inhibitors, primary screen, biochemical, AlphaScreen, single concentration, set 2; Histone-lysine N-methyltransferase NSD2 (Homo sapiens), O96028; actives 0.54% (n = 310,000); NSD2 peptide methylation, 120 min; inhibition, % at 12.5 µM; AID 743445, 2014; in the data active means inhibition above about 50%
Casp6 inh: human caspase-6 inhibitors, primary screen, biochemical, VEID-R110 fluorescence, single point, set 2. P55212. purified caspase-6, Z-VEID-R110 cleavage fluorescence. inhibition, % at 12.5 µM. actives 0.53% (n = 350,000). AID 686996, 2013;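 active means mean inhibition across replicates at least about 35%, with every replicate also reaching that limit, limit read from the data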
RAD52 inh: RAD52 DNA annealing inhibitors, primary screen, biochemical, FRET, single point, set 2. inhibition, % at 18.7 µM. DNA repair protein RAD52 homolog (Homo sapiens), P43351. AID 651710, 2012. actives 0.46% (n = 360,000). recombinant RAD52 DNA annealing, FRET fluorescence;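 active means every replicate showing at least 50% inhibition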
Target sequence (P43351 whole entry, looked up): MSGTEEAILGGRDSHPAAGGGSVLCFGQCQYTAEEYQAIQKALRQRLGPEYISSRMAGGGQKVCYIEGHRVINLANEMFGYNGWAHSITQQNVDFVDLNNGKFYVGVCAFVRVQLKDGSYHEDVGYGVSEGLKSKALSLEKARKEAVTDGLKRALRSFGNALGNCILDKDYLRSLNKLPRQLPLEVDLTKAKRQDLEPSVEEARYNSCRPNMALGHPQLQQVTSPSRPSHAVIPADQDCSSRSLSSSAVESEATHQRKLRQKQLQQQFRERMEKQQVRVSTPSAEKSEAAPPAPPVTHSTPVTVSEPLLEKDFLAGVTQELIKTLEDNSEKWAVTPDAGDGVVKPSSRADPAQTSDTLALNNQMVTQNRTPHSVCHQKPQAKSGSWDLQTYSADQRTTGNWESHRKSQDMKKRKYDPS
Glyco luc inh: increase of ERlucT glycosylation luciferase signal, primary screen, N-linked glycosylation inhibitor project, D54 ERlucT cells, luminescence, set 2. actives 0.23% (n = 360,000). reporter increase, % at 12.5 µM. AID 588692, 2011. D54 ERlucT glycosylation luciferase reporter, 24 h; percent of 100 nM tunicamycin response;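 active means mean luciferase reporter signal, scaled so untreated is 0 and the glycosylation-blocking control 100, at or above a set limit in every replicate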;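 further: luciferase carries N-glycosylation sites so blocking glycosylation raises the light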
AlphaScreen art: AlphaScreen signal interference with preloaded methylated product, dose response, artefact control for NSD2 inhibitor project, biochemical, cherry-picked samples; AID 1053174, 2014; AC35, µM (series often up to 10 µM); shares compounds with NSD2 inh; AlphaScreen artifact counterscreen, preloaded methylated H4 peptide; actives 9.4% (n = 1,500); call rule not given here
Of the large screens only hits and unclear results are named; the others gave an inactive call (follow-up assays come after a bar, where shown).

COc1cc(OC)c(C(=O)OC(C)C(=O)NCc2ccc3c(c2)OCO3)cc1OC (stereo not given)	NSD2 inh 76 | AlphaScreen art inactive
COc1ccccc1-c1cn(CC[C@@H]2CC[C@H](NC(=O)CCN3CCCCC3)[C@H](CO)O2)nn1	none (no result: NSD2 inh, Glyco luc inh)
Cc1ccc2c(c1)C(=O)N1[C@H]3c4cc(Cl)ccc4OC[C@@H]3[C@H](c3ccccc3)[C@]1(C)C(=O)N2	Glyco luc inh inconclusive (no result: NSD2 inh)
COCCN(C(=O)CNC(=O)c1ccco1)C(C(=O)NC1CCCC1)c1ccc(OC)cc1 (stereo not given)	NSD2 inh 110 | AlphaScreen art inactive
CCOc1ccccc1N(CC(=O)NCCc1ccc(OC)c(OC)c1)S(=O)(=O)c1ccccc1	NSD2 inh 55 | AlphaScreen art inactive
COC(=O)C(C)(C)NC(=O)c1cccs1	NSD2 inh 124 | AlphaScreen art inactive
Cc1cc(SCC(=O)c2ccc(O)c(O)c2)nc2ccccc12	NSD2 inh 67 (no result: RAD54 inh) | AlphaScreen art inactive
CC1=CS(=O)(=O)CC1Sc1ncn[nH]1 (stereo not given)	NSD2 inh 144 (no result: Casp6 inh, RAD52 inh) | AlphaScreen art inactive
COCC(=O)Nc1ccc2c(c1)[C@@H]1C[C@@H](CC(=O)NCc3ccccc3)O[C@H](CO)[C@@H]1O2	none (no result: NSD2 inh, Glyco luc inh)
CNC(=O)C[C@@H]1CC[C@H]2[C@@H](COc3ccc(NC(=O)c4cc(F)cc(F)c4)cc3C(=O)N2C)O1	none (no result: NSD2 inh, Glyco luc inh)
CCN(CC)C(=O)COc1ccc2oc(C)c(C(=O)OC(C)C)c2c1	NSD2 inh 114 (no result: Casp6 inh, RAD52 inh) | AlphaScreen art inactive
O=C1CCCC(O)=C1N=Nc1ccc(C(=O)O)cc1	NSD2 inh 96, Casp6 inh 38 | AlphaScreen art inactive
CC(=O)Nc1cc(-c2cccc(C(=O)NCCN(C)C)c2)cn2c(-c3ccc(F)c(Cl)c3)cnc12	none
CCCCn1c(NS(=O)(=O)c2ccc(C)cc2)c(S(=O)(=O)c2ccccc2)c2nc3ccccc3nc21	NSD2 inh 127 | AlphaScreen art inactive
C[C@H]1CN([C@@H](C)CO)C(=O)c2cc(NS(=O)(=O)c3cn(C)cn3)ccc2O[C@@H]1CN(C)C(=O)Nc1ccccc1	none (no result: NSD2 inh, Glyco luc inh)
O=C(C[C@@H]1C=C[C@@H](NC(=O)Nc2ccc(F)cc2)[C@@H](CO)O1)NCc1cccc(F)c1	none (no result: NSD2 inh, Glyco luc inh)
CO[C@H]1CN(C)C(=O)c2cc(NC(=O)C3CCCC3)ccc2OC[C@H](C)N(CC2CC2)C[C@H]1C	none (no result: NSD2 inh, Glyco luc inh)
Cc1ccccc1OCCSc1nnc(-c2ccncc2)n1C	none (no result: Casp6 inh, RAD52 inh)
Cc1cc(C)n(-c2ncccc2[N+](=O)[O-])n1	NSD2 inh 51.6 | AlphaScreen art inactive
CC(C)CCNC(=O)C1CCN(S(=O)(=O)c2ccc3nc4c(c(C(=O)O)c3c2)CCCCC4)CC1	none
Cc1[nH]n(-c2ccccc2)c(=O)c1/C=N/NC(=O)c1cccc([N+](=O)[O-])c1	none (no result: Casp6 inh, RAD52 inh)
Fc1ccc(N2CCN(c3ccc4c(C(F)(F)F)cc(C(F)(F)F)nc4n3)CC2)cc1	NSD2 inh 121 (no result: Casp6 inh, RAD52 inh) | AlphaScreen art inactive
CCN1/C(=C/c2ccc3cc(C)cc(C)c3[n+]2CC)Sc2cc(C)ccc21	NSD2 inh 113 | AlphaScreen art 9.7µM

Screening results deposited in PubChem BioAssay by Broad Institute.
